Measurements reported in PubChem BioAssay.
“And” between values parts separate entries of the source, which are not always exact repeats. Equal entries are not always repeated. The source made the active and inactive calls.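 The calls were made as follows: active = compounds whose cell count with miR-34 switched on is under 0.7 times the count with it off; inactive = the rest.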

Assay: sensitizers of A549 cells to miR-34 induction, primary screen, imaging, A549 dox-inducible miR-34, nuclei and caspase counts (AID 1347080); also: test concentration not given here
Conditions: A549 miR-34 inducible, Hoechst nuclei count, 48 h
[1] = stronger effect = lower value, cell number ratio, induced over uninduced
[2] = measured here: relative caspase fold change +Dox/-Dox
[3] = measured here: total cells with miR-34 induction, stronger effect = lower value
[4] = measured here: total cells without miR-34 induction

Row | SMILES | fold change [1] | fold change [2] | cell count [3] | cell count [4]
1 | CCCCC(C)(C)[C@H](O)/C=C/[C@@H]1[C@@H](C/C=C\CCCC(=O)O)[C@H](O)C[C@H]1O | 0.901 (inactive) | 1.73 | 5660 | 6290
2 | Nc1nc2c([nH]c(=O)n2[C@@H]2O[C@H](CO)[C@@H](O)[C@H]2O)c(=O)[nH]1 | 1.03 (inactive) | 0.878 | 5770 | 5600
3 | CC(C)(C)C(=O)Nc1ccccc1 | 0.896 (inactive) | 1.18 | 5080 | 5670
4 | O=C(NCc1ccncc1)C12CC3CC(C1)CC(c1ccc(Cl)cc1)(C3)C2 | 0.915 (inactive) | 1.12 | 4010 | 4380
5 | CCCCCCCC/C=C/CCCCCCCC(=O)O | 1.1 (inactive) | 0.875 | 6340 | 5750
6 | CCCCCCCCCCCCCCP(=O)(O)O | 0.898 (inactive) | 0.729 | 4910 | 5470
7 | CCCCC[C@H](O)/C=C/[C@H]1C2CC(CO2)[C@@H]1C/C=C/CCCC(=O)O (stereo partly specified) | 1 (inactive) | 1.25 | 6110 | 6090
8 | CC(C)(O)c1ccccc1CC[C@H](SCC1(CC(=O)O)CC1)c1cccc(/C=C/c2ccc3ccc(Cl)cc3n2)c1 | 1.04 (inactive) | 0.195 | 5500 | 5280
9 | O=C(O)CCCCCC[C@H]1C(=O)C[C@@H](O)[C@@H]1/C=C/[C@@H](O)Cc1ccccc1 | 1.03 (inactive) | 1.38 | 5710 | 5540
10 | O=C1O/C(=C/Br)CC[C@@H]1c1cccc2ccccc12 | 0.956 (inactive) | 0.986 | 5530 | 5790
11 | CCCCCCCCCC(=O)CC(=O)N[C@H]1CCOC1=O | 0.908 (inactive) | 0.275 | 6050 | 6660
12 | O=C(O)c1ccc2c(c1)CCCC2 | 0.93 (inactive) | 0.342 | 5260 | 5660
13 | O=C(OC[C@@H]1O[C@H]1c1ccccc1)Oc1ccc([N+](=O)[O-])cc1 | 0.896 (inactive) | 0.428 | 5550 | 6200
14 | CC(=O)O[C@@]12C[C@@H](C)[C@@]3(O)[C@@H](C=C(CO)C[C@]4(O)C(=O)C(C)=C[C@@H]34)[C@@H]1C2(C)C | 0.95 (inactive) | 1.47 | 5200 | 5470
15 | COc1cc2c3cc1Oc1c(OC)c(OC)cc4c1[C@@H](Cc1ccc(OC(=O)c5ccc([N+](=O)[O-])cc5)c(c1)Oc1ccc(cc1)C[C@@H]3N(C)CC2)N(C)CC4 | 1.06 (inactive) | 0.897 | 2050 | 1940
16 | CCCCCCCC/C=C\CCCCCCCCCCCCCC(=O)NCCS(=O)(=O)O | 0.871 (inactive) | 0.338 | 5170 | 5940
17 | CC(C)CC[C@@H](O)[C@@H](C)C1CCC2C3CC=C4C[C@@H](O)CC[C@]4(C)C3CC[C@@]21C (stereo partly specified) | 0.933 (inactive) | 1.03 | 5170 | 5530
18 | CCCCCCCC/C=C\CCCCCCCC(=O)C(F)(F)F | 0.972 (inactive) | 0.952 | 6200 | 6380
19 | O=C1OC[C@@H](Cc2cccc(O)c2)[C@@H]1Cc1cccc(O)c1 | 0.923 (inactive) | 1.92 | 5590 | 6060
20 | CCCCCCCCCCCCCCCC(=O)OC[C@H](COP(=O)([O-])OCC[N+](C)(C)C)OC(=O)CCCCCCCC(=O)O | 0.924 (inactive) | 0.678 | 5760 | 6240
21 | CCCCCCCCCCCCCCCCSC[C@H](COP(=O)([O-])OCC[N+](C)(C)C)NC(=O)CCCCCCCCCCCCCCC | 1.04 (inactive) | 0.778 | 6260 | 6010
22 | CCCC[C@H](C)C[C@H](O)/C=C/[C@H]1[C@H](O)CC(=O)[C@@H]1CCCC/C=C/C(=O)O | 0.92 (inactive) | 1.29 | 5710 | 6200

Row | SMILES | fold change [1] | fold change [2] | cell count [3] | cell count [4]
23 | CCCCC/C=C\C/C=C\C/C=C\C/C=C\CCCCNC(=O)c1ccc(O)cc1 | 0.937 (inactive) | 0.908 | 5740 | 6120
24 | CCCCCCCCCCCC(=O)NC[C@]1(C)CCC[C@]2(C)c3ccc(C(C)C)cc3CC[C@@H]12 | 0.97 (inactive) | 1.59 | 6180 | 6370
25 | CCCCCCCCCCCCCCCCCCCCCC(=O)NCCS(=O)(=O)O | 0.845 (inactive) | 0.367 | 5140 | 6090
26 | CCCCC[C@H](O)/C=C/[C@@H]1[C@@H](CCCCCCCO)[C@@H](O)C[C@H]1O | 0.922 (inactive) | 1.15 | 5540 | 6010
27 | C=C1C[C@H](O)[C@H](C/C=C\CCCC(=O)O)[C@H]1/C=C/[C@@H](O)CCCCC | 0.988 (inactive) | 1.72 | 5940 | 6010
28 | CCC(C)[C@H]1O[C@]2(C=C[C@@H]1C)C[C@@H]1C[C@@H](C/C=C(\C)[C@@H](OC3C[C@H](OC)C(O[C@H]4C[C@H](OC)[C@@H](NC(C)=O)[C@H](C)O4)[C@H](C)O3)[C@@H](C)/C=C/C=C3\CO[C@@H]4[C@H](O)C(C)=C[C@@H](C(=O)O1)[C@]34O)O2 (stereo partly specified) | 1.03 (inactive) | 0.79 | 4370 | 4250
29 | CCCCCCCCCCCCCCCCOC[C@H](COP(=O)([O-])OCC[N+]1(C)CCCC1)OC(C)=O | 0.82 (inactive) | 1.31 | 5250 | 6400
30 | CCCC[C@H](CCC(=O)O)NC(=O)CCCCCCc1ccccc1 | 0.993 (inactive) | 1.71 | 6520 | 6570
31 | CCNC(=O)CCC/C=C\C[C@@H]1[C@@H](CC[C@@H](O)CCc2ccccc2)[C@H](O)C[C@@H]1O | 0.901 (inactive) | 1.65 | 5780 | 6420
32 | COc1cc(/C=C/C(=O)N2CCCCCC2)cc(OC)c1OC | 0.968 (inactive) | 0.988 | 7660 | 7910
33 | C=C1C[C@@H](O)[C@H](/C=C/[C@@H](O)C(C)(C)CCCC)[C@H]1C/C=C\CCCC(=O)O | 0.979 (inactive) and 0.901 (inactive) | 1.17 and 1.12 | 6150 and 5990 | 6290 and 6650
34 | CCOC(=O)/C=C/[C@H](CC(C)C)NC(=O)[C@H](CO)NC(=O)[C@@H](NC(=O)c1cccc(O)c1C)C(C)C | 0.61 (active) | 0.781 | 3640 | 5980
35 | O=C(O)CCC/C=C\C[C@H]1[C@@H](O)CC(=O)[C@@H]1/C=C/[C@@H](O)COc1cccc(C(F)(F)F)c1 | 1.01 (inactive) | 1.13 | 6530 | 6490
36 | CN(C)c1ccc(C(=O)NCCCCCC(=O)NO)cc1 | 0.991 (inactive) | 1.29 | 5550 | 5600
37 | CC(C)Oc1ccc(C(=O)c2ccc(NC3=NCCN3)cc2)cc1 | 1.07 (inactive) | 0.773 | 6020 | 5650
38 | CCCCC/C=C\C/C=C\C/C=C\C/C=C\CCCCN1C(=O)C=CC1=O | 0.86 (inactive) | 0.663 | 5540 | 6440
39 | CCCCCCCC/C=C\CCCCCCCC(=O)NCCS(=O)(=O)O | 0.992 (inactive) | 0.63 | 6150 | 6200
40 | CCCCCC(=O)CC[C@H]1C(=O)C=C[C@@H]1C/C=C\CCCC(=O)O | 0.989 (inactive) | 0.66 | 5270 | 5330
41 | CCCCC[C@H](O)/C=C/[C@@H]1[C@@H](C/C=C\CCCC(=O)NCCO)[C@@H](O)C[C@H]1O | 0.899 (inactive) | 1.5 | 5200 | 5780
42 | CCCCCCCC/C=C\CCCCCCCC(=O)NCC(=O)O | 1.05 (inactive) | 0.739 | 6150 | 5840
43 | C[n+]1ccc(/C=C/c2c[nH]c3ccccc23)cc1 | 1.05 (inactive) | 1.99 | 1600 | 1530
44 | Cn1c([N+](=O)[O-])cc[n+]1C | 0.892 (inactive) | 0.659 | 8620 | 9670

Row | SMILES | fold change [1] | fold change [2] | cell count [3] | cell count [4]
45 | CCCCC[C@H](O)/C=C/[C@H]1CC[C@@H](O)[C@@H]1CCCCCCC(=O)O | 0.884 (inactive) | 1.26 | 6100 | 6900
46 | CCNC1=N[C@@H]2[C@@H](O)[C@H](O)[C@@H](CO)O[C@@H]2S1 | 0.906 (inactive) | 1.7 | 6020 | 6640
47 | CCCCCCCCCCCCCCOc1ccc(C(=O)O)o1 | 0.937 (inactive) | 1 | 5650 | 6030
48 | NC1=NC(=O)/C(=C/c2ccc(O)cc2)S1 | 1.06 (inactive) | 1.49 | 6100 | 5780
49 | CCCCCCCCCCCCCCCC(=O)OC[C@@H](O)COP(=O)([O-])OCC[N+](C)(C)C | 1.02 (inactive) | 1.32 | 5910 | 5770
50 | CCCCCCC(Sc1nc(Cl)cc(NCc2ccc(-c3ccccc3)cc2)n1)C(=O)O (stereo unspecified) | 0.993 (inactive) | 1.34 | 6140 | 6180
51 | CC/C=C\C/C=C\C/C=C\C/C=C\CCCCC(=O)OC | 0.976 (inactive) | 1.08 | 5040 | 5160
52 | CCCCCC#CCC#CCCCCCCCC(=O)O | 0.999 (inactive) | 0.839 | 6260 | 6270
53 | CCCCCCCC/C=C\CCCCCCCC(=O)OCC | 1 (inactive) | 0.399 | 5610 | 5590
54 | CCCCC[C@@H](O)/C=C/[C@H]1C[C@H]2C[C@@H]([C@@H]1C/C=C\CCCC(=O)O)C2(C)C | 0.917 (inactive) | 0.452 | 5480 | 5970
55 | O=C(CCC/C=C\C[C@H]1C(=O)C[C@@H](O)[C@@H]1/C=C/[C@@H](O)CCc1ccccc1)NC(CO)CO | 0.931 (inactive) | 0.89 | 5500 | 5910
56 | CCCCC[C@H](O)/C=C/[C@H]1[C@H](O)CC(=O)[C@@H]1C/C=C\CCCC(=O)NCCO | 1.16 (inactive) | 1.44 | 6290 | 5420
57 | O=P(O)(O)OC1C(O)C(OP(=O)(O)O)C(O)C(OP(=O)(O)O)C1O (stereo unspecified) | 0.967 (inactive) | 0.962 | 5750 | 5950
58 | CCCCCCCC/C=C\CCCCCCCCCCCCCC(=O)N[C@@H](CO)[C@H](O)/C=C/CCCCCCCCCCCCC | 0.996 (inactive) | 0.823 | 5810 | 5830
59 | O=C(O)CCC/C=C\C[C@@H]1[C@@H](/C=C/C(=O)CCc2ccccc2)[C@H](O)C[C@@H]1O | 0.902 (inactive) | 1.59 | 5390 | 5980
60 | CC(C)[C@H](O)CC[C@@H](C)[C@H]1CC[C@H]2[C@@H]3CC=C4C[C@@H](O)CC[C@]4(C)[C@H]3CC[C@]12C | 0.898 (inactive) | 0.825 | 5260 | 5860
61 | CCCCCCCCCCCCC/C=C/[C@H](O)[C@@H](CO)NC(=O)CCCCCCCCCCCCCCCCCCCCCCC | 0.979 (inactive) | 0.918 | 5890 | 6010
62 | Nc1nc2c([nH]c(=O)n2[C@H]2C[C@H](O)[C@@H](CO)O2)c(=O)[nH]1 | 0.857 (inactive) | 1.18 | 4960 | 5800
63 | CCCCC/C=C\C/C=C\CC/C=C\CCCC(=O)OCC | 1.04 (inactive) | 1.09 | 5570 | 5390
64 | O=C1C(c2ccccc2)N(c2ccc(Br)cc2)C(=O)N1c1ccc(Br)cc1 (stereo unspecified) | 0.936 (inactive) | 0.667 | 5960 | 6370
